# Measured values taken from the supplement of paper PMC8728848.
# The full list was thinned out, with the strongest signals kept by preference.
# B1: ACA (Amaranthus caudatus) (protein)
# chain: MAGLPVIMCLKSNNNQKYLRYQSDNIQQYGLLQFSADKILDPLAQFEVEPSKTYDGLVHIKSRYTNKYLVRWSPNHYWITASANEPDENKSNWACTLFKPLYVEEGNMKKVRLLHVQLGHYTQNYTVGGSFVSYLFAESSQIDTGSKDVFHVIDWKSIFQFPKRYVTFKGNNGKYLGVITINQLPCLQFGYDNLNDPKVAHEMFVTSNGTICIKSTYMNKFWRLSTDDWILVDGNDPRETNEAAALFRSDVHDFNVISLLNMQKTWFIKRFTSGKPGFINCMNAATQNVDETAILEIIELGSNN
# Experiments:
# Experiment in all cases: glycan array binding signal (z-score within array); higher = stronger binding
# Settings in all cases: glycan notation: IUPAC condensed, linker removed
# [1] = molecular target: Fuc(a1-2)[GalNAc(a1-3)]Gal(b1-4)GlcNAc(b1-6)GalNAc
# Outline: (§1)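 Arrays were curated from the Consortium for Functional Glycomics database, 3228 in total, and kept only where the protein sequence was available. Binding is expressed as a within-array Z-score. This score was averaged across arrays of the same protein sequence at different concentrations or buffers and across linkers, and negative values can be read as non-binding.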
# Fuc(a1-3)GlcNAc = molecular target: Fuc(a1-3)GlcNAc
# Outline: as §1
# [2] = molecular target: Fuc(a1-3)[Gal(b1-4)]Glc6S
# Outline: as §1
# [3] = molecular target: Gal(a1-3)Gal(b1-3)GlcNAc(b1-3)GalNAc
# Outline: as §1
# [4] = molecular target: Gal(a1-3)Gal(b1-4)GlcNAc(b1-6)GalNAc
# Outline: as §1
# [5] = molecular target: Gal(a1-3)Gal(b1-4)[Fuc(a1-3)]GlcNAc(b1-2)Man(a1-3)[Gal(a1-3)Gal(b1-4)[Fuc(a1-3)]GlcNAc(b1-2)Man(a1-6)]Man(b1-4)GlcNAc(b1-4)GlcNAc
# Outline: as §1
# Gal(a1-3)GalNAc = molecular target: Gal(a1-3)GalNAc
# Outline: as §1
# Gal(b1-3)Gal(b1-4)GlcNAc = molecular target: Gal(b1-3)Gal(b1-4)GlcNAc
# Outline: as §1
# [6] = molecular target: Gal(b1-3)GalNAc(a1-3)[Fuc(a1-2)]Gal(b1-4)Glc
# Outline: as §1
# [7] = molecular target: Gal(b1-3)GlcNAc(b1-2)[Gal(b1-3)GlcNAc(b1-6)]Man(a1-6)[Gal(b1-3)GlcNAc(b1-2)Man(a1-3)]Man(b1-4)GlcNAc(b1-4)GlcNAc
# Outline: as §1
# [8] = molecular target: Gal(b1-3)GlcNAc(b1-3)GalNAc
# Outline: as §1
# [9] = molecular target: Gal(b1-4)GalNAc(a1-3)[Fuc(a1-2)]Gal(b1-4)GlcNAc
# Outline: as §1
# Gal(b1-4)GlcNAc(b1-2)Man = molecular target: Gal(b1-4)GlcNAc(b1-2)Man
# Outline: as §1
# [10] = molecular target: Gal(b1-4)GlcNAc(b1-2)Man(a1-3)[Gal(b1-4)GlcNAc(b1-2)Man(a1-6)]Man(b1-4)GlcNAc(b1-4)[Fuc(a1-6)]GlcNAc
# Outline: as §1
# [11] = molecular target: Gal(b1-4)GlcNAc(b1-2)Man(a1-6)Man(b1-4)GlcNAc(b1-4)GlcNAc
# Outline: as §1
# [12] = molecular target: Gal(b1-4)GlcNAc(b1-3)Gal(b1-4)Glc
# Outline: as §1
# [13] = molecular target: Gal(b1-4)GlcNAc(b1-3)Gal(b1-4)GlcNAc(b1-2)Man(a1-3)[Gal(b1-4)GlcNAc(b1-3)Gal(b1-4)GlcNAc(b1-2)Man(a1-6)]Man(b1-4)GlcNAc(b1-4)GlcNAc
# Outline: as §1
# [14] = molecular target: Gal(b1-4)GlcNAc(b1-3)Gal(b1-4)GlcNAc(b1-2)Man(a1-3)[Gal(b1-4)GlcNAc(b1-3)Gal(b1-4)GlcNAc(b1-2)Man(a1-6)]Man(b1-4)GlcNAc(b1-4)[Fuc(a1-6)]GlcNAc
# Outline: as §1
# [15] = molecular target: Gal(b1-4)GlcNAc(b1-3)Gal(b1-4)GlcNAc(b1-3)Gal(b1-4)GlcNAc(b1-2)Man(a1-3)[Gal(b1-4)GlcNAc(b1-3)Gal(b1-4)GlcNAc(b1-3)Gal(b1-4)GlcNAc(b1-2)Man(a1-6)]Man(b1-4)GlcNAc(b1-4)GlcNAc
# Outline: as §1
# [16] = molecular target: Gal(b1-4)GlcNAc(b1-3)Gal(b1-4)GlcNAc(b1-3)[Gal(b1-4)GlcNAc(b1-3)Gal(b1-4)GlcNAc(b1-6)]GalNAc
# Outline: as §1
# [17] = molecular target: Gal(b1-4)GlcNAc(b1-3)Gal(b1-4)GlcNAc(b1-6)[Gal(b1-3)]GalNAc
# Outline: as §1
# [18] = molecular target: Gal(b1-4)GlcNAc(b1-3)[Fuc(a1-3)GlcNAc(b1-6)]Gal(b1-4)Glc
# Outline: as §1
# Gal6S(b1-3)GlcNAc = molecular target: Gal6S(b1-3)GlcNAc
# Outline: as §1
# Glc(a1-4)Glc = molecular target: Glc(a1-4)Glc
# Outline: as §1
# [19] = molecular target: GlcA3S(b1-3)Gal(b1-4)GlcNAc(b1-2)Man
# Outline: as §1
# [20] = molecular target: GlcNAc(b1-3)Gal(b1-4)GlcNAc(b1-3)Gal(b1-4)GlcNAc(b1-2)Man(a1-3)[GlcNAc(b1-3)Gal(b1-4)GlcNAc(b1-3)Gal(b1-4)GlcNAc(b1-2)Man(a1-6)]Man(b1-4)GlcNAc(b1-4)GlcNAc
# Outline: as §1
# [21] = molecular target: GlcNAc(b1-3)Gal(b1-4)GlcNAc(b1-3)Gal(b1-4)GlcNAc(b1-3)Gal(b1-4)GlcNAc(b1-2)[GlcNAc(b1-3)Gal(b1-4)GlcNAc(b1-3)Gal(b1-4)GlcNAc(b1-3)Gal(b1-4)GlcNAc(b1-6)]Man(a1-6)[GlcNAc(b1-3)Gal(b1-4)GlcNAc(b1-3)Gal(b1-4)GlcNAc(b1-3)Gal(b1-4)GlcNAc(b1-2)Man(a1-3)]Man(b1-4)GlcNAc(b1-4)[Fuc(a1-6)]GlcNAc
# Outline: as §1
# Kdn(a2-3)Gal(b1-4)Glc = molecular target: Kdn(a2-3)Gal(b1-4)Glc
# Outline: as §1
# [22] = molecular target: Man(a1-3)[Man(a1-6)]Man(a1-6)[Man(a1-2)Man(a1-3)]Man(b1-4)GlcNAc(b1-4)GlcNAc
# Outline: as §1
# [23] = molecular target: Neu5Ac(a2-3)Gal(b1-3)GlcNAc(b1-2)Man(a1-3)[GlcNAc(b1-4)][Neu5Ac(a2-3)Gal(b1-3)GlcNAc(b1-2)Man(a1-6)]Man(b1-4)GlcNAc(b1-4)GlcNAc
# Outline: as §1
# [24] = molecular target: Neu5Ac(a2-3)Gal(b1-3)[GlcNAc(b1-6)]GalNAc
# Outline: as §1
# [25] = molecular target: Neu5Ac(a2-3)Gal(b1-4)GlcNAc(b1-2)Man(a1-3)[Neu5Ac(a2-6)Gal(b1-4)GlcNAc(b1-2)Man(a1-6)]Man(b1-4)GlcNAc(b1-4)GlcNAc
# Outline: as §1
# [26] = molecular target: Neu5Ac(a2-3)Gal(b1-4)GlcNAc(b1-3)Gal(b1-4)GlcNAc(b1-2)Man(a1-3)[Neu5Ac(a2-3)Gal(b1-4)GlcNAc(b1-3)Gal(b1-4)GlcNAc(b1-2)Man(a1-6)]Man(b1-4)GlcNAc(b1-4)GlcNAc
# Outline: as §1
# [27] = molecular target: Neu5Ac(a2-3)Gal(b1-4)GlcNAc(b1-3)Gal(b1-4)GlcNAc(b1-3)Gal(b1-4)GlcNAc(b1-2)Man(a1-3)[Neu5Ac(a2-3)Gal(b1-4)GlcNAc(b1-3)Gal(b1-4)GlcNAc(b1-3)Gal(b1-4)GlcNAc(b1-2)Man(a1-6)]GalNAc
# Outline: as §1
# [28] = molecular target: Neu5Ac(a2-3)Gal(b1-4)GlcNAc(b1-3)[Neu5Ac(a2-3)Gal(b1-4)GlcNAc(b1-6)]GalNAc
# Outline: as §1
# [29] = molecular target: Neu5Ac(a2-3)Gal(b1-4)GlcNAc(b1-6)[Gal(b1-3)]GalNAc
# Outline: as §1
# [30] = molecular target: Neu5Ac(a2-3)Gal(b1-4)GlcNAc6S
# Outline: as §1
# [31] = molecular target: Neu5Ac(a2-3)[GalNAc(b1-4)]Gal(b1-4)GlcNAc
# Outline: as §1
# [32] = molecular target: Neu5Ac(a2-6)Gal(b1-4)GlcNAc(b1-3)Gal(b1-4)GlcNAc(b1-3)Gal(b1-4)GlcNAc(b1-2)Man(a1-3)[Neu5Ac(a2-6)Gal(b1-4)GlcNAc(b1-3)Gal(b1-4)GlcNAc(b1-3)Gal(b1-4)GlcNAc(b1-2)Man(a1-6)]GalNAc
# Outline: as §1
# [33] = molecular target: Neu5Ac(a2-6)Gal(b1-4)GlcNAc(b1-3)Gal(b1-4)GlcNAc(b1-3)[Neu5Ac(a2-6)Gal(b1-4)GlcNAc(b1-3)Gal(b1-4)GlcNAc(b1-6)]GalNAc
# Outline: as §1
# [34] = molecular target: Neu5Ac(a2-6)Gal(b1-4)GlcNAc(b1-3)Gal(b1-4)[Fuc(a1-3)]GlcNAc(b1-3)Gal(b1-4)[Fuc(a1-3)]GlcNAc
# Outline: as §1
# [35] = molecular target: Neu5Ac(a2-8)Neu5Ac(a2-3)Gal(b1-4)Glc
# Outline: as §1
# [36] = molecular target: Neu5Gc(a2-3)Gal(b1-4)GlcNAc(b1-3)Gal(b1-4)GlcNAc(b1-2)Man(a1-3)[Neu5Gc(a2-3)Gal(b1-4)GlcNAc(b1-3)Gal(b1-4)GlcNAc(b1-2)Man(a1-6)]Man(b1-4)GlcNAc(b1-4)GlcNAc
# Outline: as §1
# [37] = molecular target: Neu5Gc(a2-3)Gal(b1-4)[Fuc(a1-3)]GlcNAc
# Outline: as §1
# [38] = molecular target: Neu5Gc(a2-6)Gal(b1-4)GlcNAc
# Outline: as §1
binder,measurement,setting,value
B1,glycan array binding signal (z-score),[1],-0.116
same,glycan array binding signal (z-score),Fuc(a1-3)GlcNAc,-0.103
same,glycan array binding signal (z-score),[2],0.058
same,glycan array binding signal (z-score),[3],-0.395
same,glycan array binding signal (z-score),[4],-0.246
same,glycan array binding signal (z-score),[5],-0.878
same,glycan array binding signal (z-score),Gal(a1-3)GalNAc,0.156
same,glycan array binding signal (z-score),Gal(b1-3)Gal(b1-4)GlcNAc,0.13
same,glycan array binding signal (z-score),[6],-0.399
same,glycan array binding signal (z-score),[7],-0.184
same,glycan array binding signal (z-score),[8],0.052
same,glycan array binding signal (z-score),[9],-0.471
same,glycan array binding signal (z-score),Gal(b1-4)GlcNAc(b1-2)Man,-0.376
same,glycan array binding signal (z-score),[10],0.193
same,glycan array binding signal (z-score),[11],-0.378
same,glycan array binding signal (z-score),[12],-0.12
same,glycan array binding signal (z-score),[13],4.74
same,glycan array binding signal (z-score),[14],3.63
same,glycan array binding signal (z-score),[15],5.84
same,glycan array binding signal (z-score),[16],5.24
same,glycan array binding signal (z-score),[17],3.84
same,glycan array binding signal (z-score),[18],0.71
same,glycan array binding signal (z-score),Gal6S(b1-3)GlcNAc,-0.469
same,glycan array binding signal (z-score),Glc(a1-4)Glc,0.351
same,glycan array binding signal (z-score),[19],-0.456
same,glycan array binding signal (z-score),[20],3.43
same,glycan array binding signal (z-score),[21],0.586
same,glycan array binding signal (z-score),Kdn(a2-3)Gal(b1-4)Glc,-0.204
same,glycan array binding signal (z-score),[22],6.44
same,glycan array binding signal (z-score),[23],-0.413
same,glycan array binding signal (z-score),[24],-0.266
same,glycan array binding signal (z-score),[25],-0.42
same,glycan array binding signal (z-score),[26],3.13
same,glycan array binding signal (z-score),[27],9.87
same,glycan array binding signal (z-score),[28],0.132
same,glycan array binding signal (z-score),[29],0.029
same,glycan array binding signal (z-score),[30],-0.219
same,glycan array binding signal (z-score),[31],-0.069
same,glycan array binding signal (z-score),[32],3.17
same,glycan array binding signal (z-score),[33],4.69
same,glycan array binding signal (z-score),[34],0.326
same,glycan array binding signal (z-score),[35],-0.424
same,glycan array binding signal (z-score),[36],1.25
same,glycan array binding signal (z-score),[37],-0.167
same,glycan array binding signal (z-score),[38],-0.372
